According to PubChem BioAssay AID1851 (National Center for Advancing Translational Sciences (NCATS), 2009):
Out of some 16,000 compounds screened, about 5,800 (36%) were called active. Roughly 23% stayed inconclusive and do not appear here. Calls come from the whole dose curve; as a rule, active = well fitted curve in the direction sought with a large enough effect; inconclusive = small, poorly fitted or top-dose-only effect, or effect the other way; inactive = no such curve, though single readings can be large or run the other way. This is one part of the list.
% is set by controls: 0 for no effect and ±100 for the full control effect.

What follows are molecules tested against Cytochrome P450 2C19 (Homo sapiens) (UniProt P33261) (assay: Cytochrome panel assay with activity outcomes). Details: recombinant CYP, pro-luciferin dealkylation, luminescence, p450-cyp2c19; series mostly up to 57.1 µM; activity, negative = inhibition: at the top concentration.
Sequence of Cytochrome P450 2C19 (Homo sapiens) (P33261 whole entry, looked up): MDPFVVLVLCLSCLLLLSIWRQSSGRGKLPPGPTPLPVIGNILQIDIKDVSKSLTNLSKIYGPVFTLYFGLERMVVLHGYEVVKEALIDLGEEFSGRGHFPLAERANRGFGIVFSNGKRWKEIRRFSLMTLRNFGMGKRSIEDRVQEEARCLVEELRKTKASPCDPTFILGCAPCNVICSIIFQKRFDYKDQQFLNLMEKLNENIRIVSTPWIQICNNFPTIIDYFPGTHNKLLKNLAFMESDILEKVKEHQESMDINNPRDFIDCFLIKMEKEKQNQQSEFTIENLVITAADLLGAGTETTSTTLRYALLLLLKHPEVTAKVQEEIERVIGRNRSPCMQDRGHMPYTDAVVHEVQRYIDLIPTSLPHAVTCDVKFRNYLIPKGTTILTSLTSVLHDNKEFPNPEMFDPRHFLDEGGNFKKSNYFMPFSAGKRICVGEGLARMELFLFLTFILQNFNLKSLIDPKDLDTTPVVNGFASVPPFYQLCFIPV
`COc1ccc(CNc2ccnc(-c3ccccc3Cl)n2)c(OC)c1` was tested, and the AC50 was 1.26 µM (active).
In the case of `N#Cc1cccc(-c2nc3cnc(Oc4cccc(Cl)c4)nc3n(C3CC3)c2=O)c1`, the “activity, negative = inhibition” value is reported as -30.1% (inactive).
For `CCCCC(=O)Nc1ccc(C(=O)NNC(=O)CCc2ccccc2)cc1`, the “activity, negative = inhibition” value was -4.99% (inactive).
In the case of `Cc1ccc(/C=C2\SC(=S)N(CCCC(=O)Nc3ccccn3)C2=O)cc1`, the AC50 is reported as 10 µM (active).
In the case of `CCOC(=O)CN(C(=O)CCC(=O)Nc1cc(C)on1)C(C(=O)NC1CCCC1)c1cccnc1` (centres undefined), the AC50 is reported as 28.2 µM (active).
For `Nc1nc(Cl)nc2c1ncn2[C@@H]1O[C@@H](COP(=O)(O)OP(=O)(O)OP(=O)(O)O)[C@@H](O)[C@H]1O`, the “activity, negative = inhibition” value was 29.1% (inactive).
For `COc1ccccc1CNc1ncnc2ccc(-c3ccc4c(c3)OCO4)cc12`, the AC50 was 3.16 µM (active).
In the case of `COc1ccc(NC(=O)N2CCC3(CC2)CCN(C(=O)c2ccco2)CC3)cc1`, the “activity, negative = inhibition” value is reported as -11% (inactive).
In the case of `Cc1ccc(S(=O)(=O)Nc2ccccc2C(=O)c2ccc(C)c(C)c2)cc1`, the “activity, negative = inhibition” value is reported as 30.1% [at 11.4 µM] (inactive).
For `CN(C)c1ccc(-c2cncnc2N(C)Cc2ccco2)cc1`, the AC50 was 0.251 µM (active).
In the case of `ON(CCc1ccccn1)Cc1ccccc1`, the activity, negative = inhibition is reported as -32.5% [at 11.4 µM] (inactive).
In the case of `O=C(OC(C(=O)O)C(OC(=O)c1ccccc1)C(=O)NCc1ccccc1)c1ccccc1` (centres undefined), the “activity, negative = inhibition” value is reported as 1.03% (inactive).
`Cc1cc(=O)[nH]c(-n2[nH]c(C)cc2=O)n1` was tested, and the “activity, negative = inhibition” value was -9.54% (inactive).
With `CCN(C1CCCCC1)S(=O)(=O)c1ccc(S(=O)(=O)NCc2ccncc2)cc1` the AC50 was 1.58 µM (active).
`Cc1cc(OCc2nc(N)nc(N)c2-c2ccc(Cl)c(Cl)c2)ccc1[N+](=O)[O-]` was tested, and the AC50 was 3.16 µM (active).
With `CC(C)NC(=O)N1CC2(CCN(S(=O)(=O)c3ccccc3)CC2)C1` the “activity, negative = inhibition” value was 14.7% (inactive).
For `CCCc1c(O)c2ccccc2n(-c2ccccc2)c1=O`, the AC50 was 11.2 µM (active).
For `COc1cccc(-c2cc(C(F)(F)F)nc(N3CCN(c4ccccc4)CC3)n2)c1`, the AC50 was 8.91 µM (active).
In the case of `N=C(N)c1ccc(N=Nc2c(O)ccc3c2[nH]c2ccccc23)cc1`, the AC50 is reported as 1.26 µM (active).
In the case of `CCC(=O)Nc1nonc1-c1nc2ccccc2n1N(C(=O)CC)C(=O)CC`, the “activity, negative = inhibition” value is reported as -13.8% (inactive).
For `O=C1C2CCC(C(O)C2)N1Cc1ccccc1` (centres undefined), the AC50 was 15.8 µM (active).
For `O=C(Nc1cc(C(=O)Nc2ccc(S(=O)(=O)O)cc2S(=O)(=O)O)cc(C(=O)Nc2ccc(S(=O)(=O)O)cc2S(=O)(=O)O)c1)Nc1cc(C(=O)Nc2ccc(S(=O)(=O)O)cc2S(=O)(=O)O)cc(C(=O)Nc2ccc(S(=O)(=O)O)cc2S(=O)(=O)O)c1`, the “activity, negative = inhibition” value was -25.4% (inactive).
`Cc1nc(SCC(=O)Nc2c(C)n(C)n(-c3ccccc3)c2=O)nc(C)c1C` was tested, and the “activity, negative = inhibition” value was -7.06% (inactive).
For `NC(=O)NC(=O)Nc1ccccc1Cl`, the “activity, negative = inhibition” value was -12.5% (inactive).
In the case of `Cc1cnc(CNc2ccnc(-c3ccc(N(C)C)cc3)n2)cn1`, the “activity, negative = inhibition” value is reported as -41.5% (inactive).
In the case of `COc1cccc(-c2cc(NCCc3c[nH]c4ccc(OC)cc34)ncn2)c1`, the AC50 is reported as 0.501 µM (active).
In the case of `O=C(NCCc1ccc(Cl)cc1)C1CCN(S(=O)(=O)N2CCC3(CC2)OCCO3)CC1`, the AC50 is reported as 4.47 µM (active).
In the case of `CS(=O)(=O)Nc1cccc(-c2ccc3ncnc(N4CCNCC4)c3c2)c1`, the “activity, negative = inhibition” value is reported as -37.5% (inactive).
In the case of `COc1ccccc1CN1CC[C@@]2(CCCN(C(=O)c3cccn3C)C2)C1`, the “activity, negative = inhibition” value is reported as 6.39% (inactive).
For `N#Cc1cccc(-c2nc3cnc(N4CCNCC4)nc3n(C3CC3)c2=O)c1`, the “activity, negative = inhibition” value was -6.27% (inactive).
`CC(C)NC(=O)N1CC2(CCN(C(=O)c3ccncc3)CC2)C1` was tested, and the “activity, negative = inhibition” value was -30.2% (inactive).
In the case of `O=C(NCc1cn(-c2ccccc2)nc1-c1ccccc1)c1cc([N+](=O)[O-])cc([N+](=O)[O-])c1`, the AC50 is reported as 1.78 µM (active).
`COC(=O)[C@@H]1CC[C@H](C)[C@@H](c2ccc(C)cc2)N1C(=O)c1ccc(/C=N\OC[C@@H]2O[C@H](c3ccccc3)C=C[C@@H]2Oc2ccc(OC)cc2)cc1` was tested, and the AC50 was 0.0501 µM (active).
For `COCCNc1ccnc(-c2ccccc2C(F)(F)F)n1`, the AC50 was 10 µM (active).
For `CC(=O)N1CCC2(CCCN(c3ccccn3)C2)CC1`, the “activity, negative = inhibition” value was -20.4% (inactive).
For `COc1ncc2ncc(=O)n(Cc3cccs3)c2n1`, the “activity, negative = inhibition” value was -42% (inactive).
For `CCCOc1ccc(/C=C/C(=O)Nc2ccc([N+](=O)[O-])cc2C)cc1OC`, the AC50 was 3.98 µM (active).
With `Cc1cccc(C)c1NC(=O)N1CCC(N2CCCCC2)CC1` the “activity, negative = inhibition” value was -15.4% (inactive).
With `COc1ccccc1CNC(=O)CSc1nc2nc(C)cc(C)n2n1` the AC50 was 10 µM (active).
For `COCC(=O)N1CCC2(CC1)CCN(c1ccccn1)CC2`, the “activity, negative = inhibition” value was -28.4% (inactive).
For `CC(=O)NCCNc1ncncc1-c1ccccc1CN(C)C`, the “activity, negative = inhibition” value was -8.79% (inactive).
For `O=C(c1ccccc1NS(=O)(=O)c1cccc([N+](=O)[O-])c1)N1CCOCC1`, the “activity, negative = inhibition” value was -8.87% (inactive).
In the case of `CCC/C=C(\CCC)C(NS(=O)(=O)c1cccc2cccnc12)c1ccc(C(=O)OC)cc1` (centres undefined), the AC50 is reported as 3.16 µM (active).
For `O=C(Nc1ccc(Cl)cc1)OCc1cc(-c2ccccc2)on1`, the AC50 was 0.447 µM (active).
With `CCC(=O)NNc1cc(=O)c2c(=O)n(C)c(=O)n(C)c2[nH]1` the “activity, negative = inhibition” value was 9.13% (inactive).
In the case of `COCCn1c(=O)c(-c2cccs2)nc2cnc(Oc3ccccc3)nc21`, the AC50 is reported as 10 µM (active).
With `CC(=O)C[C@H](c1ccc([N+](=O)[O-])cc1)c1c(O)c2ccccc2oc1=O` the activity, negative = inhibition was -43.1% [at 25.6 µM] (inactive).
With `CC(=O)NCCNc1cc(-c2ccccc2C)ncn1` the “activity, negative = inhibition” value was 9.99% (inactive).
`CN(C)c1ccc(NC(=O)CSc2nc(N)c(C(=O)Nc3ccc(N(C)C)cc3)s2)cc1` was tested, and the AC50 was 11.2 µM (active).
